Bioassay records (PubChem BioAssay)
The list is not random: actives were taken first. Their share in the collection is about 2.4%.
D2 PAM-1 = Beta-Arrestin HTS for Positive Allosteric Modulators of the Human D2 Dopamine Receptor: Potentiators | D(2) dopamine receptor (Homo sapiens), P14416 | DiscoveRx D2 beta-arrestin cells, luminescence, 90 min; 100% = 57 uM dopamine signal | potentiation, % (concentration not given with the values) | actives 0.23% (n = 360,000); in the data active = potentiation above about 50%
Target sequence (P14416 whole entry, looked up): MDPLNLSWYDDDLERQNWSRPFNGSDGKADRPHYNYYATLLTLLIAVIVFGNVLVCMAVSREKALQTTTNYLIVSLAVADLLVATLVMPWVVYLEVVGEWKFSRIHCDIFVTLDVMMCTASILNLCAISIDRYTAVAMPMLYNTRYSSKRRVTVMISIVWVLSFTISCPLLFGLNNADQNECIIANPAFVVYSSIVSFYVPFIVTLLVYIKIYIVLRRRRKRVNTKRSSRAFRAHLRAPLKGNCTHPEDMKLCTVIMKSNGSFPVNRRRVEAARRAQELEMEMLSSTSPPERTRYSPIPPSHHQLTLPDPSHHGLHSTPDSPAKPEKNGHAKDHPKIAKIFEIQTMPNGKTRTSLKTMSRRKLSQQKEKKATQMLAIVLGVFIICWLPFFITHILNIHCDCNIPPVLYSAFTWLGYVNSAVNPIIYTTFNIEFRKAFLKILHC
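PathHunter beta-arrestin assay in DiscoveRx D2 cells. Compounds were added with an EC20 of dopamine (50 nM final) for 90 min at 37 deg C. Luminescence was read 1 h after detection reagent, with 57 uM dopamine as the EC100 control.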
D2 ag-1 = Beta-Arrestin HTS for Positive Allosteric Modulators of the Human D2 Dopamine Receptor: Agonists | AID 624465, 2012 | DiscoveRx PathHunter D2 beta-arrestin, luminescence, 90 min; 100% = 57 uM dopamine signal | actives 0.084% (n = 360,000) | D(2) dopamine receptor (Homo sapiens), P14416 | activation, % (concentration not given with the values); in the data active = activation above about 40%
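DiscoveRx PathHunter D2 beta-arrestin cells (2,100/well) attached overnight, then compound-stimulated 90 min at 37 C in HBSS/10 mM HEPES/0.1% Tween-20 buffer; beta-galactosidase complementation read by luminescence after 1 h at ambient temperature. Dopamine 57 uM final (EC100) as control.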
D2 antag = HTS Assay for Allosteric Antagonists of the Human D2 Dopamine Receptor: Primary Screen for Antagonists. D(2) dopamine receptor (Homo sapiens), P14416. HEK293 TREx D2 cells, calcium flux, dopamine EC80. inhibition, % at 10 µM. actives 2% (n = 340,000). AID 485344, 2010; in the data active = inhibition above about 30%; inactive = below that, where a call was filed; also: 0% is about no effect
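Cells plated overnight at 30 C with tetracycline; no-wash calcium dye, 30–90 min RT; 10 s baseline; compound pinned; 180 s read; EC80 dopamine added; another 180 s read.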
D2 ag-2 = HTS Assay for Allosteric Agonists of the Human D2 Dopamine Receptor: Primary Screen for Agonists | D(2) dopamine receptor (Homo sapiens), P14416 | actives 0.53% (n = 340,000) | HEK293 T-REx D2 cells, calcium flux agonist mode | activation, % at 2 µM | AID 485358, 2010;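 active = activation over 3 SD above normal in the single-dose calcium agonist read, cut at about 30% in these data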; also: 0% is about no effect
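Calcium-flux readout, 1 cycle/sec over 180 s following compound pin transfer, in inducible HEK293 Trex D2 cells (force-coupled); dopamine controls included. Positive calcium responses during this window marked compounds as potential agonists.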
D2 PAM-2 = HTS Assay for Positive Allosteric Modulators of the Human D2 Dopamine Receptor: Primary Screen for Potentiators; HEK293 T-REx D2, calcium flux, EC20 dopamine potentiation; potentiation, % at 10 µM; actives 0.34% (n = 340,000);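 active = potentiation over 3 SD above the plate norm, cut at about 30% in these data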; also: 0% is about no effect
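Cells plated with tetracycline inducer and held overnight at 30 C; calcium dye loaded 30–90 min at room temperature; baseline taken, compound added and read 180 s; EC20 dopamine then added and read 180 s.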
The depositor's hits bear a star.

What do the screens show for `CCN(CC)c1ccc(NC(=O)CCCN2C(=O)C(c3ccccc3)Oc3cccnc32)c(C)c1` (configuration not stated)?
D2 ag-2: -1; D2 PAM-2: -1

What do the screens show for `COc1ccc2c(c1OC)C(=O)N1c3ccccc3C(=O)N(c3ccc(F)cc3)C21` (configuration not stated)?
D2 PAM-1: 0; D2 ag-1: -2; D2 antag: 41*; D2 ag-2: 0

Results for N/C(=N\OC(=O)c1cccc2ccccc12)c1cccc([N+](=O)[O-])c1 ?
D2 PAM-1: 83*; D2 ag-1: inconclusive; D2 antag: 4; D2 ag-2: 0; D2 PAM-2: -9

Results for O=C(NCCc1ccccc1)c1ccc2c(c1)N(Cc1ccc(Cl)cc1)C(=O)c1ccccc1S2(=O)=O ?
D2 ag-2: 0; D2 PAM-2: -4

Results for COc1ccc(N2CCN(CCCNC(=O)c3nnc(Cc4ccc(F)cc4)o3)CC2)cc1 ?
D2 ag-2: 0; D2 PAM-2: -1

What do the screens show for `COc1ccc(NC(=O)CSc2nc3c(oc4ccccc43)c(=O)n2-c2ccccc2)cc1OC`?
D2 ag-2: 0; D2 PAM-2: 14

What do the screens show for `CCOC(=O)c1ccc2c(c1)N(C)C(=O)c1ccccc1S2`?
D2 PAM-1: -3; D2 ag-1: -2; D2 antag: -2; D2 ag-2: 1; D2 PAM-2: -1

Results for CCOc1nc(NCCC2=CCCCC2)nc(N2CCOCC2)n1 ?
D2 PAM-1: 0; D2 ag-1: -3; D2 antag: -15; D2 ag-2: 0; D2 PAM-2: 6

How did CN1CCN(c2ccc(Cl)cc2NC(=O)C2COc3ccccc3O2)CC1 (configuration not stated) do in these assays?
D2 PAM-1: -14; D2 ag-1: 0; D2 antag: 2; D2 ag-2: 0; D2 PAM-2: 6

Results for O=C(c1ccccc1)c1ccc(O)cc1O ?
D2 PAM-1: -8; D2 ag-1: -6; D2 antag: -4; D2 ag-2: 11; D2 PAM-2: -3

How did CC1CCN(CCCNC(=O)c2cn(C)c3ccc(S(=O)(=O)N(C)C4CCCCC4)cc3c2=O)CC1 do in these assays?
D2 ag-2: -1; D2 PAM-2: 11

Results for Cc1cc(C)nc(N2CCC(C(=O)NCc3ccco3)CC2)n1 ?
D2 PAM-1: -10; D2 ag-1: -2

What do the screens show for `Cc1ccc(C(=O)N2CCN(Cc3ccc4c(c3)OCO4)CC2)c(Cl)c1`?
D2 PAM-1: -9; D2 ag-1: 2; D2 antag: 73*; D2 ag-2: -1; D2 PAM-2: -30

How did CCCCNc1nc(Oc2ccc(=O)n(-c3ccccc3)n2)nc(N(C)C)n1 do in these assays?
D2 ag-2: -1

Results for COc1cc(-c2nc(C(=O)NC3CCCCC3)cc3c2[nH]c2ccccc23)cc(OC)c1OC ?
D2 PAM-1: -13; D2 ag-1: 10; D2 antag: -25; D2 ag-2: 0; D2 PAM-2: 24

What do the screens show for `COc1ccccc1N1CCN(CCCCNC(=O)c2ccc3ccccc3c2)CC1`?
D2 antag: 75*

How did CN1CCCC(CC2Oc3ccccc3Sc3ccccc32)C1 (configuration not stated) do in these assays?
D2 PAM-1: -17; D2 ag-1: -6; D2 antag: 96*; D2 ag-2: 3; D2 PAM-2: -33

How did CCOC(=O)C1CCN(S(=O)(=O)CCNC(=O)c2ccc(F)cc2)CC1 do in these assays?
D2 PAM-1: 5; D2 ag-1: 2; D2 antag: 30*; D2 ag-2: 0; D2 PAM-2: 28

Results for O=C(CSc1n[nH]c(-c2ccc(S(=O)(=O)N3CCCCC3)cc2)n1)Nc1nccs1 ?
D2 PAM-1: -2; D2 ag-1: 0; D2 antag: 39*; D2 ag-2: 1; D2 PAM-2: 0

What do the screens show for `CCC(=O)N1CCc2cc(S(=O)(=O)NC(Cc3ccccc3)C(=O)Nc3cccc(OC)c3)ccc21` (configuration not stated)?
D2 ag-2: 0; D2 PAM-2: -3

What do the screens show for `O=S(=O)(c1ccc(F)cc1)N1CCN(CC(O)COCc2cccs2)CC1` (configuration not stated)?
D2 PAM-1: 24; D2 ag-1: 0; D2 antag: 6; D2 ag-2: 0; D2 PAM-2: 5

Results for CC(C)c1nnc(NC(=O)CS(=O)(=O)Cc2ccccc2)s1 ?
D2 PAM-1: 4; D2 ag-1: 5; D2 antag: 55*; D2 ag-2: 0; D2 PAM-2: 4

How did Cn1nc(C(=O)OCC(=O)N2CCc3ccccc32)c2ccccc2c1=O do in these assays?
D2 PAM-1: -21; D2 ag-1: -1; D2 antag: 8; D2 ag-2: -1; D2 PAM-2: 32*

What do the screens show for `COc1cccc(CN2C(=O)C(C)N(C(=O)c3ccccc3)c3ccccc32)c1` (configuration not stated)?
D2 PAM-1: -1; D2 ag-1: -6; D2 antag: -21; D2 ag-2: 2; D2 PAM-2: 31*

How did O=C(c1ccc2c(c1)N(Cc1ccc(F)cc1)CCS2)N1CCN(c2ccccc2)CC1 do in these assays?
D2 ag-2: -1; D2 PAM-2: 6

What do the screens show for `CCOc1cc(CNCCc2ccc(S(N)(=O)=O)cc2)ccc1OCc1ccccc1`?
D2 PAM-1: -10; D2 ag-1: -3; D2 antag: 4; D2 ag-2: 0; D2 PAM-2: 41*

What do the screens show for `Cc1cc(=O)[nH]c(-n2nc(C)cc2C)n1`?
D2 PAM-1: 0; D2 ag-1: -1; D2 antag: 44*; D2 ag-2: 1; D2 PAM-2: -3

What do the screens show for `Cn1cc(-c2nnnn2-c2ccc(Cl)cc2)c(=O)c2ccccc21`?
D2 PAM-1: -7; D2 ag-1: -3; D2 antag: -10; D2 ag-2: 0; D2 PAM-2: -3

How did CCCSc1nnc2n(-c3cccc(C)c3)c(=O)c3c4c(sc3n12)CCCC4 do in these assays?
D2 ag-2: 4; D2 PAM-2: 16

What do the screens show for `CC(C)CC(C(=O)NCCc1ccccc1)N1Cc2ccccc2C1=O` (configuration not stated)?
D2 ag-2: 0; D2 PAM-2: 5

What do the screens show for `CCOC(=O)C1(CCc2ccccc2)CCN(Cc2cnc(N(C)C)s2)CC1`?
D2 PAM-1: -16; D2 ag-1: 1; D2 antag: 51*; D2 ag-2: 9; D2 PAM-2: -20

What do the screens show for `Cc1cc(NNC(=O)c2ccccc2)nc(NNC(=O)c2ccccc2)n1`?
D2 PAM-1: 2; D2 ag-1: 9; D2 antag: 34*; D2 ag-2: 0; D2 PAM-2: -23
